Reference: PubChem BioAssay (Tox21)
Inconclusive results are not listed. The source made the active and inactive calls. Calls follow the shape of the dose curve; as a rule, active = well fitted activation curve with a large enough effect in the signal ratio in the repeat runs (not every such curve was filed as active); inconclusive = weak or mixed curves, or effect the other way; inactive = flat fitted curve, though single readings scatter; the % refers to the signal ratio.

The compounds below were run against Bile acid receptor (Homo sapiens) (UniProt Q96RI1) (assay: qHTS assay to identify small molecule agonists of the farnesoid-X-receptor (FXR) signaling pathway (AID 743220)). Conditions: HEK293T FXR-UAS-bla, beta-lactamase FRET ratio, 16 h; series mostly up to 62.6 µM.
Chain of Bile acid receptor (Homo sapiens) (Q96RI1 whole entry, looked up): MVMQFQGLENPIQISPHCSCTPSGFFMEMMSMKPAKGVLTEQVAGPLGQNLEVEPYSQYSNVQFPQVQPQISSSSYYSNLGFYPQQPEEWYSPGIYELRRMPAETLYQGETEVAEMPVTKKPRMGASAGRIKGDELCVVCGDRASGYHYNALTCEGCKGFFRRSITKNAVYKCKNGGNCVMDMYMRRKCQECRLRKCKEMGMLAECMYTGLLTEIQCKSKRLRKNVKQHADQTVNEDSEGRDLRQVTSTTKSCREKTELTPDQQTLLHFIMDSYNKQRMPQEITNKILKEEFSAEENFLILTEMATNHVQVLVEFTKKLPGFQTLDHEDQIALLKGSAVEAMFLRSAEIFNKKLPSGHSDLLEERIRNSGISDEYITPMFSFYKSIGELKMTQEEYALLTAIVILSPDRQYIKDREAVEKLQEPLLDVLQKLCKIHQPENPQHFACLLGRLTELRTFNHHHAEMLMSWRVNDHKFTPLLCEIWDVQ
From the text: National Center for Advancing Translational Sciences [NCATS]
NIH Chemical Genomics Center [NCGC]
U.S. Environmental Protection Agency [EPA]
National Institutes of Environmental Health Sciences [NIEHS]
National Toxicology Program [NTP]
U.S. Food and Drug Administration [FDA]
The farnesoid-X-receptor (FXR), a nuclear hormone receptor, is highly expressed in liver, intestine, kidney and adrenal cortex. Natural ligands of FXR are the bile acids (Cholic acid, Chenodeoxy cholic acid etc). FXR is an important regulator of diverse metabolic pathways, including the bile acid homeostasis, lipid and glucose metabolisms. FXR regulates the expression of target genes by binding either as a monomer or as a heterodimer with the retinoid X receptor (RXR). Numerous studies have reported that FXR exerts protective function during cholestasis, diabetes, liver regeneration, and cancer. To identify compounds that activate FXR signaling, GeneBLAzer FXR-UAS-bla HEK 293T cell line (Invitrogen, Carlsbad, CA) containing a beta-lactamase reporter gene under the control of a UAS response element was used to screen the Tox21 10K compound library.
Tox21 Assay Protocol Summary:
FXR-bla cells were dispensed at 5000 cells/5uL/well in 1536-well black wall/clear bottom plates using a Multidrop Combi (Thermo Fisher Scientific, Waltham, MA) dispenser. After the assay plates were incubated at 37C and 5% CO2 for 5 h, 23 nL of compounds dissolved in DMSO, positive controls or DMSO only was transferred to the assay plate by a Pintool station (Kalypsys, San Diego, CA). The assay plates were incubated at 37C for 16 h. After 1 uL of LiveBLAzerTM B/G FRET substrate was added using a Bioraptr Flying Reagent Dispenser (FRD) workstation (Beckman Coulter, Indianapolis, IN), the plates were incubated at room temperature for 2 h, and fluorescence intensity was measured by an Envision plate reader (PerkinElmer, Shelton, CT).

Structure (SMILES) | outcome
CC(=O)C1CCOC1=O (stereo not given) | inactive
Nc1ccc(N)cc1 | inactive
C=CCN=C=S | inactive
CNc1cnn(-c2cccc(C(F)(F)F)c2)c(=O)c1Cl | inactive
FC(F)(F)c1ccc(Cl)cc1 | inactive
Nc1cccc(Cl)c1 | inactive
OCCCCO | inactive
CCOC(=O)CC(SP(=O)(OC)OC)C(=O)OCC (stereo not given) | inactive
Cc1cccc(C)c1NC(=O)CN1CCCC1=O | inactive
C[C@H]1C(=O)O[C@@H]2CCN3CC=C(COC(=O)[C@](C)(O)[C@]1(C)O)[C@H]23 | inactive
O=[N+]([O-])c1ccc(Cl)c(Cl)c1 | inactive
O=C(O)C(Br)Br | inactive
ClCCOCCCl | inactive
CSc1nnc(C(C)(C)C)c(=O)n1N | inactive
Nc1cc(Cl)cc(Cl)c1 | inactive
Nc1nc(N)nc(NC2CC2)n1 | inactive
O=C(O)Cc1ccccc1 | inactive
OCc1ccco1 | inactive
CCOc1ccc(N)cc1 | inactive
Cl[C@H]1OCCO[C@@H]1Cl | inactive

Structure (SMILES) | outcome
CNC(=O)O/N=C/C(C)(C)SC | inactive
CCCCC(CC)C(=O)Cl (stereo not given) | inactive
CNC(=O)Oc1cccc2ccccc12 | inactive
[N-]=[N+]=CC(=O)OC[C@H](N)C(=O)O | inactive
CNCC(O)c1ccc(O)cc1 (stereo not given) | inactive
CNC(=O)O/N=C/C(C)(C)S(C)=O (stereo not given) | inactive
COP(=S)(OC)SCN1C(=O)c2ccccc2C1=O | inactive
Nc1ncc([N+](=O)[O-])s1 | inactive
COc1nc(NC(C)C)nc(NC(C)C)n1 | inactive
O=C(O)C1C(C(=O)O)C2(Cl)C(Cl)=C(Cl)C1(Cl)C2(Cl)Cl (stereo not given) | inactive
Cc1cccc(N)c1C | inactive
N#CN=C(N)N | inactive
CC(C)CCCCCCOC(=O)c1ccccc1C(=O)OCCCCCCC(C)C | inactive
COC(=O)Nc1cccc(OC(=O)Nc2cccc(C)c2)c1 | inactive
Cc1cc(O)ccc1Cl | inactive
Cc1cccc(C)c1N | inactive
c1ccc2c(c1)CCCC2 | inactive
CCCOC(=O)c1ccccc1C(=O)OCCC | inactive
O=C(O)CCCc1ccc(N(CCCl)CCCl)cc1 | inactive
Clc1cnc(Oc2ccc(Oc3ncc(Cl)cc3Cl)cc2)c(Cl)c1 | inactive
